Compounds with a hit are over-represented: about 2.1% of the library has one in this group of screens.
ABCB6 inh MLPCN: ABCB6 transporter inhibitors, primary screen, K562-ABCB6 cells, flow cytometry, MLPCN library. K562-ABCB6 porphyrin accumulation, 1 h; hits give low values. 0.19% of 360,000 active. fluorescence ratio to DMSO, % at 10 µM. ATP-binding cassette sub-family B member 6 (Homo sapiens), Q9NP58;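 active = fluorescence ratio to DMSO below 75%, the collection mean minus 3 SD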;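 note: signal is porphyrin accumulated inside mitochondria; lower ratio means ABCB6 inhibition with less porphyrin fluorescence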
Target sequence (Q9NP58 whole entry, looked up): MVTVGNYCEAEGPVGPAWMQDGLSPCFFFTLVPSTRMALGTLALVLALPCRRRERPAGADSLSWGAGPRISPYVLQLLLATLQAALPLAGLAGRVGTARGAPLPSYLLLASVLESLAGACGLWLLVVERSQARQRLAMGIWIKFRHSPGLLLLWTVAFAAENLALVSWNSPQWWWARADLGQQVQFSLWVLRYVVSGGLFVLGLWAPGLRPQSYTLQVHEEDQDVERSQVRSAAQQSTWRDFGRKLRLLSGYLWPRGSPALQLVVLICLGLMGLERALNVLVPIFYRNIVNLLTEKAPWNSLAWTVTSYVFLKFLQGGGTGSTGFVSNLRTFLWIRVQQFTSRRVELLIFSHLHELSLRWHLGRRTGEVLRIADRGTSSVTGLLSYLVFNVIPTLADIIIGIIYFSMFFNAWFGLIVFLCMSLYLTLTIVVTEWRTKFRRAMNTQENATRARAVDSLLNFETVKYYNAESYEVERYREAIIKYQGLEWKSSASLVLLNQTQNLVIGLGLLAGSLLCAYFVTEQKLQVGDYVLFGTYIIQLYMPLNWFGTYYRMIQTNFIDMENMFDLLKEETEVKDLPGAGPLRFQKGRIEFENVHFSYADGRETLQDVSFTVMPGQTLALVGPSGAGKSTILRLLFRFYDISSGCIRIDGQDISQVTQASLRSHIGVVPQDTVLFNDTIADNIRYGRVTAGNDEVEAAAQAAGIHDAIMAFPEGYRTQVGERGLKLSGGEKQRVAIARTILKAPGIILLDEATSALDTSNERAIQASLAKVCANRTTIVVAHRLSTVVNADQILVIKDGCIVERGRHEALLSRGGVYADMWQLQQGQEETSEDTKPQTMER
MsrA inh: bovine MsrA enzyme inhibitors, primary screen, biochemical, absorbance, HTS. Methionine sulfoxide reductase A (Bos taurus). inhibition, % at 15.5 µM. purified bovine MsrA, absorbance read-out. 0.75% of 360,000 active
bovine MsrA act: bovine MsrA enzyme activators, primary screen, biochemical, absorbance, HTS; purified bovine MsrA, absorbance read-out; AID 602163, 2012; Methionine sulfoxide reductase A (Bos taurus); 0.3% of 360,000 active; activation, % at 10.6 µM; in the data active = activation above about 7.5%
SMARCA2 act: SMARCA2 (BRM) function activators, primary screen, cell-based, luminescence, high throughput; AID 652017, 2013; activation, % at 9.1 µM; MG213 cells, MMTV-luciferase reporter, dexamethasone, overnight; 1% of 370,000 active; in the data active = activation above about 7.8%
MsrA conf: bovine MsrA inhibitors, retest, confirmation, biochemical, absorbance, HTS; 41% of 2,300 active; inhibition, % at 15.5 µM; purified bovine MsrA, absorbance read-out; shares compounds with MsrA inh;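 note: coupled to thioredoxin reductase with NADPH and selenocystamine and DMSO as substrate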
Of the large screens only hits and unclear results are named; the others gave an inactive call (follow-up assays come after a bar, where shown). Cut-off read from the data, not from the text of the source, unless noted: active = inhibition above about 4.5%; inactive = the rest.

Cc1cc(C)c(C)c(OCCOCCN2CCN(C)CC2)c1	none
C=C(C)CSc1nnc(CCNC(=O)OC(C)(C)C)o1	none (no result: MsrA inh, SMARCA2 act)
CC1(C)CC(=O)C=C(NCc2ccccc2)C1	none
Cc1cc(C(=O)Nc2ccc(Cl)cc2)on1	none
Cc1ccsc1/C=N/n1c(C2CCCCC2)n[nH]c1=S	MsrA inh 11 | MsrA conf 6.1
COc1cc(/C=N/NC(=O)C(=O)NCC2CCCO2)ccc1O (centres undefined)	MsrA inh 4.8 | MsrA conf inactive
C[C@H]1c2cccc(O)c2C(O)=C2C(=O)C3(O)C(O)=C(C(N)=O)C(=O)[C@@H](N(C)C)[C@@H]3[C@@H](O)[C@@H]21 (some centres undefined)	MsrA inh 4.9 | MsrA conf inactive
O=C(O)/C=C/C(=O)N1Cc2cc3ccccc3nc2C1	none
COc1ccc(/C=N/NC(=O)c2ccn[nH]2)cc1COc1ccc([N+](=O)[O-])c(C)c1	none
C[C@@H]1ON(C)[C@H]2C[C@H]3c4[nH]c5c(-c6ccccc6F)cccc5c4CCN3C[C@@H]12	none (no result: ABCB6 inh MLPCN, MsrA inh, bovine MsrA act)
C=CC[C@H]1c2ccccc2[C@H]2N3N=Cc4ccccc4[C@H]3[C@H](CCc3ccccc3)C(=O)N2N1C(=O)c1ccccc1	none (no result: ABCB6 inh MLPCN, MsrA inh, bovine MsrA act)
O=C(O)[C@H](Cc1ccccc1)Nc1ccc([N+](=O)[O-])cn1	MsrA inh 4.8 | MsrA conf inactive
CCOC(=O)[C@]12CCCC=C1N(CCCOC)C(=O)[C@@H]2CC(=O)N1CCCC1	none (no result: ABCB6 inh MLPCN, MsrA inh, bovine MsrA act)
COc1cc(-c2nc3ccccn3c2/N=C/c2cc(OC)c(O)cc2Cl)ccc1O	MsrA inh 4.7 | MsrA conf inactive
CCc1n[nH]c2c1/C(=N\O)CC(C)(C)C2	none
O=c1/c(=C/c2ccco2)sc2n1CN(c1cccc(Br)c1)CN=2	MsrA inh 5.2 | MsrA conf inactive
O=C(O)c1ccc(COc2ccccc2/C=C2\NC(=O)N(Cc3ccccc3F)C2=O)cc1	none
Cc1cnn(-c2ccccc2)c1NC(=O)COCc1ccccc1	none (no result: ABCB6 inh MLPCN, MsrA inh, bovine MsrA act)
Nc1nc(SCc2ccccc2)c2[nH]cnc2n1	none
Cc1ccc(C)c(Nc2c([N+](=O)[O-])cc(C(=O)N3CC(=O)Nc4ccccc43)cc2[N+](=O)[O-])c1	MsrA inh 12.0 | MsrA conf 9.9
CCCn1c(O)c(N=NC(=O)c2ccco2)c2ccccc21	MsrA inh 4.7 | MsrA conf 5.3
Cc1cccc(Nc2c([N+](=O)[O-])cc(C(=O)N3CC(=O)Nc4ccccc43)cc2[N+](=O)[O-])c1	MsrA inh 4.7 | MsrA conf inactive
Nc1ccc(-c2cnc(-c3ccc(N)cc3)nc2)cc1	MsrA inh 8.6 | MsrA conf 7.6
Cc1ccccc1C(=O)N(Cc1ccccn1)CC1CCCO1 (centres undefined)	none (no result: ABCB6 inh MLPCN, MsrA inh, bovine MsrA act)
COCc1cc(C)nc(OCC(=O)N/N=C/c2ccc(C)o2)c1C#N	MsrA inh 6.7 | MsrA conf inactive
CN(c1cccc(NC(=O)Nc2cccc(Cl)c2)c1)S(C)(=O)=O	none
CCN(CC)C(=O)Oc1cc2c(-c3cc4cccc(OC)c4o3)cc(=O)oc2cc1C	none
O=C(Nc1ccc(C(=O)O)cc1)/C(=C\c1ccc2c(c1)OCO2)NC(=O)c1ccc(Br)o1	MsrA inh 5.1 | MsrA conf inactive
Cc1ccc(C(=O)Nc2ccsc2C(=O)O)cc1	none
O=C(CN1C(=O)NC2(CCCCCC2)C1=O)c1ccc(F)cc1	none
Nc1[nH]c(C(=O)c2ccccc2)c(-c2ccc(Br)cc2)c1C(=O)c1ccccc1	none (no result: ABCB6 inh MLPCN, bovine MsrA act)
CCOc1ccc(-n2c(SCc3nc4ccccc4[nH]3)nnc2-c2cccc(Cl)c2)cc1	none (no result: ABCB6 inh MLPCN, MsrA inh, bovine MsrA act)
CCCCc1c(-c2ccccc2OC)ncn1Cc1cc(F)cc(F)c1	none (no result: ABCB6 inh MLPCN, bovine MsrA act)
CCOC(=O)/C(C#N)=C1\C=CN(C)C(C)=N1	MsrA inh 6.0 | MsrA conf inactive
Cc1ccc2cc(C3CC(c4cccs4)=NN3S(C)(=O)=O)c(Cl)nc2c1 (centres undefined)	none
C=C(C)C1Cc2cc3ccc(=O)oc3cc2O1 (centres undefined)	none
COc1cc(N2CCCC2)ccc1C=O	MsrA inh 6.8 | MsrA conf inactive
CCC(C)NC(=O)CN1C(=O)C2CCCCN2C(=O)c2ccccc21 (centres undefined)	none (no result: ABCB6 inh MLPCN, MsrA inh, bovine MsrA act)
COCCNC(=O)c1c(N)n(/N=C/c2ccc(F)cc2)c2nc3ccccc3nc12	none
O=C1/C(=C/c2ccc(C(=O)O)cc2)CCC/C1=C\c1ccc(C(=O)O)cc1	MsrA inh 8.8 | MsrA conf 6.6
COc1ccc(-c2cccc3c2C2CC3CCN2C(=O)OCc2ccccc2)cc1 (centres undefined)	MsrA inh 6.4 | MsrA conf inactive
C(=N\n1cnnc1)/c1nc2ccccc2[nH]1	MsrA inh 4.9 | MsrA conf inactive
Cc1ccc(NC(=O)CN2C(=O)NC(C)(C3CC3)C2=O)c([N+](=O)[O-])c1 (centres undefined)	MsrA inh 9.4 | MsrA conf 6.0
C=CCN=C1NC(c2ccc(Cl)cc2)C(C(=O)OC)=C(C)N1Cc1cccc(C(F)(F)F)c1 (centres undefined)	none (no result: ABCB6 inh MLPCN, bovine MsrA act)
CCC(=O)/C=C1\Sc2ccc(OC)cc2N1CC	MsrA inh 5.7 | MsrA conf inactive
Cc1ccc(S(=O)(=O)CCC(=O)c2ccc(O)cc2O)cc1	none
COc1cc(/C=N/NC(=S)NCCN2CCOCC2)cc(OC)c1O	MsrA inh 5.2 | MsrA conf 5.7
COc1cccc(-c2c(-c3ccccc3OC)ncn2Cc2cccc(-c3ccccc3)c2)c1	none (no result: ABCB6 inh MLPCN, bovine MsrA act)
CCOC(=O)/C(C#N)=C1/C=CN(c2ccc(C)cc2)C=N1	MsrA inh 6.6 | MsrA conf 5.2
CCc1nc(N)c(C#N)c(-c2cccnc2)c1C	MsrA inh 4.7 | MsrA conf inactive
O=C(O)CC1S/C(=N\N=C2\C(=O)Nc3ccccc32)N(c2ccc(O)cc2)C1=O (centres undefined)	MsrA inh 5.9 | MsrA conf inactive
CCCCOc1ccc(C(=O)N/C(=C/C=C/c2ccccc2)C(=O)O)cc1	MsrA inh 6.8 | MsrA conf inactive
CC(/C=N/NC(=O)c1nnn(-c2nonc2N)c1C(C)C)=C\c1ccco1	MsrA inh 4.9 | MsrA conf 5.8
CC1(C)S/C(=N/N=C/c2cccs2)NC1=O	MsrA inh 4.7 | MsrA conf inactive
C=CCc1c(C)nc(C)nc1N/N=C/c1ccc([N+](=O)[O-])cc1	MsrA inh 7.0 | MsrA conf inactive
COc1ccc(OC)c(S(=O)(=O)N2CCCC(C(=O)Nc3c(C)n(C)n(-c4ccccc4)c3=O)C2)c1 (centres undefined)	none (no result: ABCB6 inh MLPCN, MsrA inh, bovine MsrA act)
CSCCCNc1nc(C)nc2c1nnn2Cc1ccccc1	none (no result: ABCB6 inh MLPCN, MsrA inh, bovine MsrA act)
Clc1nnc(N/N=C/c2ccccc2)c2ccccc12	none
O=C(O)CSc1cc(NS(=O)(=O)c2cccc([N+](=O)[O-])c2)c2ccccc2c1O	MsrA inh 20.3 | MsrA conf inactive
Cc1[nH]c2ccccc2c1/C=N/NC(=O)c1ccccc1	MsrA inh 6.2 | MsrA conf inactive
NC(=S)N=Nc1c(O)n(CCCl)c2ccc(Cl)cc12	none

Screens deposited in PubChem BioAssay by several laboratories.
